Here are results for 17 compounds from PMC5540273 (PLoS ONE, 2017).

Among the test systems are PIKFYVE; PIM1; PIM2; PIM3; PIP5K1A; PIP5K1C; PIP5K2B.
Settings in all cases: concentration: 1 μM, replicates: in singlicate; n = 1
For the next assay, the system named is T1, PIK4CB.
T1 construct: gene PI4KB

The next assay has as its system T2, PIP5K2C.
T2 construct: gene PIP4K2C

For a further assay, the system named is T3, PKAC-alpha.
T3 construct: gene PRKACA
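Note: KINOMEscan kinase panel screen.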

With `COc1ccc(Nc2nccc(-c3ccc(NC(=O)c4cc5cc(F)ccc5[nH]4)cc3)n2)cc1` [GSK1229496], the “%Inh” value in the assay on PIK4CB was 0%; in the assay on PIKFYVE, 0%; in the assay with PIM1, 0%; in the assay with PIM2, 0%; in the assay on PIM3 it was 0%; in the assay on PIP5K1A, 37%. Moreover, the “%Inh” value in the assay on PIP5K1C was 54%; with PIP5K2B, 17%; in the assay on PIP5K2C, 41%; in the assay on PKAC-alpha, 0%.

As for `Cc1ccc(NC(=O)Nc2ccccc2F)cc1-c1ccc(C(=O)Nc2ccncc2)cc1` [GSK1398477], the “%Inh” value with PIK4CB came to 0%; in the assay on PIKFYVE, 0%; in the assay on PIM1 it was 6%; with PIM2 it was 0%; in the assay on PIM3, 0%; with PIP5K1A it was 0%. Also, the “%Inh” value in the assay with PIP5K1C was 0%; with PIP5K2B, 0%; in the assay on PIP5K2C, 0%; in the assay on PKAC-alpha it was 46%.

`CC(=O)c1c(C)c2cnc(Nc3ccc(N4CCNCC4)cn3)nc2n(C2CCCC2)c1=O`: the “%Inh” value with PIK4CB came to 0%; in the assay with PIKFYVE it was 39%; in the assay on PIM1 it was 0%; in the assay with PIM2 it was 0%; in the assay with PIM3, 0%; in the assay on PIP5K1A, 0%. Besides, the “%Inh” value in the assay with PIP5K1C was 0%; in the assay on PIP5K2B, 0%; with PIP5K2C, 14%; in the assay with PKAC-alpha, 0%.

As to `COc1ccc(CSc2nnc(-c3ccc4c(c3)CCO4)o2)cc1`, the “%Inh” value is listed as 0% with PIK4CB; 0% in the assay on PIKFYVE; 0% in the assay with PIM1; 0% with PIM2; 0% in the assay with PIM3; 11% in the assay with PIP5K1A. Moreover, the “%Inh” value with PIP5K1C came out at 23%; with PIP5K2B, 9%; in the assay with PIP5K2C, 14%; in the assay with PKAC-alpha, 0%.

With `COc1cccc(NC(=O)Nc2ccc(C)c(-c3ccc(C(=O)Nc4ccncc4)cc3)c2)c1` [GSK1398474], the “%Inh” value in the assay with PIK4CB turned out to be 0%; in the assay with PIKFYVE, 0%; with PIM1, 15%; in the assay on PIM2, 0%; in the assay on PIM3 it was 22%; in the assay with PIP5K1A, 0%. Besides, the “%Inh” value in the assay with PIP5K1C is 0%; in the assay on PIP5K2B it was 0%; in the assay with PIP5K2C, 0%; in the assay on PKAC-alpha, 17%.

With `CNc1nc(-c2ccc3c(N)n[nH]c3c2)cc(N2C[C@@H](C(=O)Nc3ccccc3)CC[C@H]2C)n1` [GSK2298859], the “%Inh” value in the assay with PIK4CB, in the assay on PIKFYVE, in the assay on PIM1, in the assay on PIM2, with PIM3 and in the assay with PIP5K1A was 0% each time. Moreover, the “%Inh” value with PIP5K1C was 50%; with PIP5K2B, 0%; with PIP5K2C, 3%; in the assay on PKAC-alpha, 57%.

On to `Nc1nccc(-c2c(-c3ccc(F)cc3)ncn2C2CCN(Cc3ccccc3)CC2)n1` [SB-219980], for which the “%Inh” value in the assay with PIK4CB was 25%; with PIKFYVE, 6%; in the assay on PIM1 it was 0%; with PIM2, 0%; in the assay with PIM3 it was 0%; in the assay with PIP5K1A it was 0%. In addition, the “%Inh” value in the assay with PIP5K1C is on record as 15%; with PIP5K2B, 0%; in the assay with PIP5K2C, 82%; in the assay with PKAC-alpha it was 2%.

Consider `O=C(Nc1n[nH]c2nc(-c3cccs3)c(Br)cc12)C1CCCC1` [SB-743341], for which the “%Inh” value in the assay with PIK4CB is listed as 33%; in the assay on PIKFYVE it was 9%; in the assay with PIM1, 0%; with PIM2, 0%; in the assay with PIM3, 0%; with PIP5K1A, 0%. Further, the “%Inh” value is given as 23% in the assay with PIP5K1C, 3% with PIP5K2B, 0% in the assay with PIP5K2C and 0% in the assay with PKAC-alpha.

In the case of `O=c1cc(N2CCOCC2)nc2n(Cc3ccccc3F)ccn12` [GSK2297428], the “%Inh” value with PIK4CB was 0%; in the assay on PIKFYVE, 0%; in the assay on PIM1, 0%; with PIM2, 0%; in the assay on PIM3 it was 0%; in the assay on PIP5K1A, 6%. Further, the “%Inh” value in the assay on PIP5K1C turned out to be 31%; in the assay with PIP5K2B, 19%; in the assay with PIP5K2C, 0%; with PKAC-alpha, 0%.

Take `FC(F)(F)c1ccccc1-c1cc(-c2c[nH]nc2-c2ccccn2)ccn1` [GW679396]: the “%Inh” value was found to be 0% in the assay on PIK4CB; 0% with PIKFYVE; 0% in the assay with PIM1; 0% with PIM2; 0% in the assay with PIM3; 5% with PIP5K1A. The “%Inh” value in the assay with PIP5K1C is on record as 32%; in the assay on PIP5K2B, 15%; in the assay with PIP5K2C, 0%; in the assay with PKAC-alpha, 0%.

Turning to `COc1ccc(Nc2nccc(N3CCC(NC(=O)c4cc5ccccc5s4)C3)n2)cc1` (centres unmarked) [GSK1379738], the “%Inh” value with PIK4CB came to 19%; with PIKFYVE it was 0%; in the assay on PIM1, 25%; in the assay with PIM2, 0%; in the assay on PIM3, 21%; with PIP5K1A, 0%. Moreover, the “%Inh” value in the assay with PIP5K1C is recorded as 40%; in the assay with PIP5K2B it was 13%; in the assay with PIP5K2C it was 47%; in the assay with PKAC-alpha, 0%.

Turning to `Cc1ccc(NC(=O)Nc2ccccc2)cc1-c1ccc(C(=O)Nc2ccncc2)cc1` [GSK1398471], the “%Inh” value worked out at 0% in the assay with PIK4CB; 0% in the assay on PIKFYVE; 9% in the assay with PIM1; 0% in the assay with PIM2; 4% in the assay with PIM3; 0% in the assay with PIP5K1A. Moreover, the “%Inh” value in the assay with PIP5K1C is reported as 0%; with PIP5K2B, 6%; in the assay with PIP5K2C it was 0%; with PKAC-alpha it was 29%.

In the case of `Cc1ccc(-c2nc(Nc3ccncc3)c3ccccc3n2)s1` [GSK189015], the “%Inh” value in the assay with PIK4CB is recorded as 5%; in the assay on PIKFYVE, 63%; in the assay with PIM1 it was 17%; with PIM2, 0%; in the assay with PIM3, 12%; with PIP5K1A it was 0%. Besides, the “%Inh” value in the assay with PIP5K1C is given as 22%; with PIP5K2B, 14%; in the assay with PIP5K2C, 1%; in the assay with PKAC-alpha, 21%.

For the compound `COC(=O)C(Cc1ccccc1)NC(=O)NC1CCN(c2ccnc(Nc3ccc(F)cc3)n2)C1` (centres unmarked) [GSK1379714], the “%Inh” value in the assay on PIK4CB came to 7%; with PIKFYVE, 22%; in the assay with PIM1, 0%; in the assay with PIM2, 0%; in the assay on PIM3, 0%; in the assay with PIP5K1A, 45%. The “%Inh” value in the assay with PIP5K1C turned out to be 35%; in the assay with PIP5K2B, 30%; in the assay with PIP5K2C, 36%; in the assay on PKAC-alpha it was 0%.

`Nc1ncnc2occ(-c3ccc4c(c3)CCN4C(=O)Cc3cc(F)ccc3F)c12` [GSK2645446]: the “%Inh” value in the assay with PIK4CB, in the assay on PIKFYVE, in the assay on PIM1, in the assay with PIM2, with PIM3 and in the assay with PIP5K1A was 0% in each case. In addition, the “%Inh” value in the assay on PIP5K1C came to 52%; in the assay with PIP5K2B it was 0%; with PIP5K2C it was 16%; in the assay with PKAC-alpha, 0%.

Consider `COc1nccc(-c2c(-c3ccc(F)cc3)ncn2CCCN2CCOCC2)n1` [SB-282852], for which the “%Inh” value with PIK4CB was found to be 49%; in the assay with PIKFYVE, 37%; in the assay with PIM1 it was 7%; in the assay with PIM2, 0%; in the assay on PIM3, 0%; in the assay on PIP5K1A, 12%. In addition, the “%Inh” value in the assay with PIP5K1C is given as 4%; in the assay on PIP5K2B, 0%; with PIP5K2C, 8%; in the assay with PKAC-alpha it was 0%.

As for `Cc1ccc(NC(=O)c2ccc(Cl)cc2)cc1-c1ccc(C(=O)Nc2ccncc2)cc1` [GSK1398467], the “%Inh” value in the assay with PIK4CB, in the assay with PIKFYVE, in the assay with PIM1, in the assay on PIM2, with PIM3 and in the assay with PIP5K1A was 0% throughout. Besides, the “%Inh” value in the assay on PIP5K1C stood at 45%; in the assay with PIP5K2B, 0%; in the assay with PIP5K2C it was 33%; in the assay with PKAC-alpha it was 0%.
